Measured values: PubChem BioAssay AID1159580 (chemical genetic matrix, 2015)
Among all 5,500 compounds or so, about 2,000 (36%) were called active. Inconclusive results (about 18%) are left out. Cut-off read from the data, not from the text of the source: active = normalized growth mostly below about 0.91 (no sharp cut-off); inconclusive = no clear call, values can overlap the other calls; inactive = mostly above about 0.92. The list shows a part of the results.

Assay: chemical genetic growth profiling, strain panel (AID 1159580);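 note: tested at 20 µM; growth read once vehicle control cultures reached saturation at 30 °C; 1 = growth at the plate median or of vehicle wells; lower values mean less growth of the strain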
Conditions: growth OD

Measured: normalized growth

CC(=O)N[C@@H](CC(=O)O)C(=O)O
inactive: S. cerevisiae deletion strains, locus YJR043C, strain POL32, hits give low values 1.01 | S. cerevisiae deletion strains, locus YJR075W, strain HOC1, hits give low values 1.01 | S. cerevisiae deletion strains, locus YKL009W, strain mrt4, hits give low values 1.03 | S. cerevisiae deletion strains, locus YKL068W, hits give low values 1.01 | S. cerevisiae deletion strains, locus YKL085W, strain MDH1 (second series), hits give low values 1.01 | S. cerevisiae deletion strains, locus YKL085W, strain MDH1, hits give low values 1.01 | S. cerevisiae deletion strains, locus YKL160W, strain elf1, hits give low values 0.998 | S. cerevisiae deletion strains, locus YKL190W, strain CNB1, hits give low values 1.01 | S. cerevisiae deletion strains, locus YKR001C, strain vps1, hits give low values 1.01 | S. cerevisiae deletion strains, locus YKR026C, strain gcn3, hits give low values 1.01 | S. cerevisiae deletion strains, locus YKR091W, strain srl3, hits give low values 1 | S. cerevisiae deletion strains, locus YLL001W, strain dnm1, hits give low values 1.01 | S. cerevisiae deletion strains, locus YLL026W, hits give low values 1.01 | S. cerevisiae deletion strains, locus YLL041C, strain sdh2, hits give low values 1.01 | S. cerevisiae deletion strains, locus YLR027C, strain aat2, hits give low values 1.02 | S. cerevisiae deletion strains, locus YLR039C, strain RIC1, hits give low values 0.984 | S. cerevisiae deletion strains, locus YLR058C, strain SHM2, hits give low values 1.01 | S. cerevisiae deletion strains, locus YLR102C, strain apc9, hits give low values 1.01 | S. cerevisiae deletion strains, locus YLR221C, strain rsa3, hits give low values 0.974 | S. cerevisiae deletion strains, locus YLR258W, strain gsy2, hits give low values 0.997 | S. cerevisiae deletion strains, locus YLR262C, strain YPT6 (second series), hits give low values 1 | S. cerevisiae deletion strains, locus YLR262C, strain YPT6, hits give low values 1.01 | S. cerevisiae deletion strains, locus YLR268W, strain sec22, hits give low values 1.02 | S. cerevisiae deletion strains, locus YLR320W, strain mms22, hits give low values 0.992 | S. cerevisiae deletion strains, locus YLR330W, strain CHS5, hits give low values 1.01 | S. cerevisiae deletion strains, locus YLR342W, strain FKS1 (second series), hits give low values 1.01 | S. cerevisiae deletion strains, locus YLR342W, strain FKS1, hits give low values 1.01 | S. cerevisiae deletion strains, locus YLR357W, strain rsc2, hits give low values 1.01 | S. cerevisiae deletion strains, locus YLR370C, strain arc18, hits give low values 1.01 | S. cerevisiae deletion strains, locus YLR371W, strain rom2, hits give low values 1.02 | S. cerevisiae deletion strains, locus YLR384C, strain iki3, hits give low values 0.982 | S. cerevisiae deletion strains, locus YLR418C, strain cdc73, hits give low values 1.02 | S. cerevisiae deletion strains, locus YML016C, strain PPZ1, hits give low values 1.01 | S. cerevisiae deletion strains, locus YML032C, strain rad52, hits give low values 1.01 | S. cerevisiae deletion strains, locus YML120C, strain ndi1, hits give low values 1.01 | S. cerevisiae deletion strains, locus YML124C, strain tub3, hits give low values 1.02 | S. cerevisiae deletion strains, locus YMR058W, strain fet3, hits give low values 1.02 | S. cerevisiae deletion strains, locus YMR078C, strain ctf18, hits give low values 1 | S. cerevisiae deletion strains, locus YMR125W, strain sto1, hits give low values 1.01 | S. cerevisiae deletion strains, locus YMR129W, hits give low values 1 | S. cerevisiae deletion strains, locus YMR205C, strain PFK2, hits give low values 0.993 | S. cerevisiae deletion strains, locus YMR223W, strain ubp8, hits give low values 1.01 | S. cerevisiae deletion strains, locus YMR231W, strain pep5, hits give low values 1 | S. cerevisiae deletion strains, locus YMR263W, strain SAP30, hits give low values 1.01 | S. cerevisiae deletion strains, locus YMR307W, strain GAS1, hits give low values 1.03 | S. cerevisiae deletion strains, locus YNL067W, strain RPL9B, hits give low values 1.02 | S. cerevisiae deletion strains, locus YNL071W, strain lat1, hits give low values 1.01 | S. cerevisiae deletion strains, locus YNL128W, strain TEP1, hits give low values 1.02 | S. cerevisiae deletion strains, locus YNL153C, strain GIM3, hits give low values 1 | S. cerevisiae deletion strains, locus YNL209W, strain ssb2, hits give low values 1.01 | S. cerevisiae deletion strains, locus YNL233W, strain BNI4, hits give low values 1 | S. cerevisiae deletion strains, locus YNL248C, strain rpa49, hits give low values 0.91 | S. cerevisiae deletion strains, locus YNL250W, strain rad50, hits give low values 1.01 | S. cerevisiae deletion strains, locus YNL271C, strain bni1, hits give low values 1.02 | S. cerevisiae deletion strains, locus YNL298W, strain CLA4, hits give low values 1.01 | S. cerevisiae deletion strains, locus YNL307C, strain MCK1, hits give low values 1.02 | S. cerevisiae deletion strains, locus YNL322C, strain KRE1 (second series), hits give low values 0.994 | S. cerevisiae deletion strains, locus YNL322C, strain KRE1, hits give low values 1.01 | S. cerevisiae deletion strains, locus YNR049C, strain mso1, hits give low values 0.996 | S. cerevisiae deletion strains, locus YNR052C, strain pop2, hits give low values 1.01 | S. cerevisiae deletion strains, locus YOL006C, strain TOP1, hits give low values 1.04 | S. cerevisiae deletion strains, locus YOL012C, strain htz1 0.941 | S. cerevisiae deletion strains, locus YOL147C, strain pex11, hits give low values 1.01 | S. cerevisiae deletion strains, locus YOR001W, strain rrp6, hits give low values 0.988 | S. cerevisiae deletion strains, locus YOR061W, strain CKA2, hits give low values 1 | S. cerevisiae deletion strains, locus YOR069W, strain VPS5, hits give low values 1.01 | S. cerevisiae deletion strains, locus YOR070C, strain gyp1, hits give low values 1 | S. cerevisiae deletion strains, locus YOR080W, strain dia2, hits give low values 1 | S. cerevisiae deletion strains, locus YOR083W, strain WHI5, hits give low values 1 | S. cerevisiae deletion strains, locus YOR106W, strain vam3, hits give low values 1.01 | S. cerevisiae deletion strains, locus YOR136W, strain idh2, hits give low values 1.01 | S. cerevisiae deletion strains, locus YOR144C, strain elg1, hits give low values 1.02 | S. cerevisiae deletion strains, locus YOR184W, strain ser1, hits give low values 1.01 | S. cerevisiae deletion strains, locus YOR265W, strain rbl2, hits give low values 1.02 | S. cerevisiae deletion strains, locus YOR270C, strain vph1, hits give low values 1.01 | S. cerevisiae deletion strains, locus YOR290C, strain snf2, hits give low values 0.998 | S. cerevisiae deletion strains, locus YOR316C, strain cot1, hits give low values 1.01 | S. cerevisiae deletion strains, locus YPL051W, strain arl3, hits give low values 1.03 | S. cerevisiae deletion strains, locus YPL055C, strain LGE1, hits give low values 1.02 | S. cerevisiae deletion strains, locus YPL078C, strain atp4, hits give low values 1.02 | S. cerevisiae deletion strains, locus YPL106C, strain sse1, hits give low values 1.01 | S. cerevisiae deletion strains, locus YPL240C, strain hsp82, hits give low values 1.01 | S. cerevisiae deletion strains, locus YPL241C, strain CIN2, hits give low values 1.01 | S. cerevisiae deletion strains, locus YPR119W, strain clb2, hits give low values 1.02 | S. cerevisiae deletion strains, locus YPR141C, strain kar3, hits give low values 1.02 | S. cerevisiae deletion strains, locus YPR163C, strain tif3, hits give low values 1.03 | S. cerevisiae deletion strains, locus YPR167C, strain met16, hits give low values 1.01 | S. cerevisiae deletion strains, strain wtn01, hits give low values 1.01 | S. cerevisiae strains, strain wild type, hits give low values 1.01
